We go through four compounds from PubChem BioAssay.

The structures appear in SMILES notation. The source made the active and inactive calls. Unless noted, how the calls were made is not given here.

Experiment [1] concerns Wnt5a (protein binding on small-molecule microarray). Put plainly: Wnt5a binders on small-molecule microarray, primary screen, biophysical, 635/667 nm fluorescence (AID 1142).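 Further: fluorescence read at 667 nm with signal to noise per printed feature.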 As to conditions: 635 nm fluorescence, higher = more signal.
Experiment [2] can be described thus: cell viability in Huh7 cells, primary screen, cytotoxicity control for HCV replication inhibitor project, CellTiter-Glo luminescence, basal, 48 h (AID 1143).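 Further: Huh7 hepatoma cells carrying a hepatitis C replication reporter with no stimulus; test concentration not given here.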 As to conditions: Huh7 HCV replicon, higher = more signal, called active from +8 up or from −8 down. On the technique in general: ATP-based viability assays read luminescence as a measure of living cells.
A short description of experiment [3]: P. aeruginosa biofilm formation inhibitors, primary screen, PAO1 strain, BacTiter-Glo luminescence, LB-PBS (AID 1144). As to conditions: 12 h, higher = more signal.
A short description of experiment [4]: CREB reporter modulators without forskolin, primary screen, cell-based, PC12, CRE-LacZ reporter, unstimulated (AID 1145). As to conditions: no forskolin, luminescence, 4.5 h, higher = more signal, called active from +8 up or from −8 down.
A short description of experiment [5]: CREB reporter modulators under forskolin, primary screen, cell-based, PC12, CRE-LacZ reporter, forskolin-stimulated (AID 1146).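 Further: PC12 cells with 6xCRE LacZ reporter stimulated by forskolin 10 µM; beta-galactosidase reporter signal reflecting CREB driven transcription.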 As to conditions: luminescence, 4.5 h, higher = more signal, called active from +8 up or from −8 down.
Experiment [6] addresses Streptavidin (Streptomyces avidinii) (UniProt P22629). As to the kind of experiment: streptavidin binders on small-molecule microarray, primary screen, artefact control for SMM compound annotation, biophysical, 635/667 nm fluorescence (AID 1147).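 Further: signal reflects streptavidin binding to arrayed compounds as a control protein.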 As to conditions: streptavidin binding, higher = more signal.
Experiment [7] can be described thus: small-molecule binders of probe aInhba, primary screen, biochemical, small-molecule microarray, 635/667 nm fluorescence (AID 1148).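 Further: score merges 667nm spot fluorescence with signal-to-noise for antibody binding to printed compounds.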 As to conditions: higher = more signal.
Experiment [8] concerns the target Torsin-1A (Homo sapiens) (UniProt O14656). Put plainly: torsin A binders from cell lysate, primary screen, small-molecule microarray, wild-type, 635/667 nm (AID 1149). As to conditions: COS7 hTOR1A-WT lysate, 635 nm fluorescence, higher = more signal.
Experiment [9] has the same target. As to the kind of experiment: small-molecule binders of mutant TOR1A in lysate, primary screen, cell lysate, small-molecule microarray, COS7 lysate, 635/667 nm fluorescence (AID 1150).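 Further: score pools 667 nm emission and signal to noise measuring lysate protein binding.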 As to conditions: COS7 hTOR1A mutant lysate, 635 nm fluorescence, higher = more signal.
The subject of experiment [10] is Sonic hedgehog protein (Shh). Put plainly: small-molecule binders of Shh protein, primary screen, biochemical, small-molecule microarray, 635/667 nm fluorescence (AID 1151).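 Further: Shh protein binding to compounds spotted on small-molecule microarray slides; score combines spot fluorescence intensity with signal-to-noise across triplicate slides.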 As to conditions: small-molecule microarray binding, 635 nm fluorescence; higher = more signal.
Experiment [11] can be described thus: E. coli DRC41 culture turbidity changes, primary screen, E. coli filamentation inducer project, strain DRC41, OD650, 48 h (AID 1152).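 Further: E. coli MC1000 strain DRC41 lacking acrAB efflux pump and sulA.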 As to conditions: E. coli DRC41 (acrAB sulA), higher = more signal, called active from +8 up or from −8 down.
A short description of experiment [12]: small-molecule binders of probe aLefty1, primary screen, biochemical, small-molecule microarray, 635/667 nm fluorescence (AID 1153).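 Further: score merges spot fluorescence with signal-to-noise ratio from the scanned slide images.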 As to conditions: higher = more signal.
Experiment [13] can be described thus: PSAC antagonists in infected red cells, primary screen, cell-based, P. falciparum Indochina, OD700, 1 h (AID 1154). As to conditions: P. falciparum Indochina infected RBC osmotic lysis, higher = more signal, called active from +8 up or from −8 down.
The nature of experiment [14]: PSAC antagonists in infected red cells, primary screen, cell-based, P. falciparum Indochina, OD700, 2 h (AID 1155).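 Further: lysis reports solute entry through the parasite surface anion channel PSAC; channel blockers reduce lysis of infected cells.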 As to conditions: P. falciparum Indochina infected erythrocytes, osmotic lysis OD700; higher = more signal, called active from +8 up or from −8 down.
Experiment [15] in a line: osmotic lysis modulators in infected erythrocytes, primary screen, PSAC antagonist project, cell-based, P. falciparum Indochina, OD700, 3 h (AID 1156). As to conditions: higher = more signal, called active from +8 up or from −8 down.
A short description of experiment [16]: PSAC antagonists in infected red cells, primary screen, cell-based, P. falciparum Indochina, OD700, 18 h (AID 1157). As to conditions: P. falciparum Indochina infected erythrocytes, osmotic lysis OD700, 18 h; higher = more signal, called active from +8 up or from −8 down.
Experiment [17] is described as follows: modulators of S6 phosphorylation in cells, primary screen, cell-based, A549, cytoblot, luminescence, serum-stimulated (AID 1158).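 Further: serum-stimulated A549 lung adenocarcinoma cells; signal is phosphorylated S6 detected by cytoblot immunostaining with HRP secondary.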 As to conditions: A549 phospho-S6 cytoblot, 5 h, higher = more signal.
Experiment [18] addresses NADPH oxidase 2 (Homo sapiens) (UniProt P04839). Put plainly: NOX2-dependent H2O2 signal modulators, primary screen, NOX inhibitor project, cell-based, HEK293-NOX2, PMA-stimulated, Amplex Red fluorescence (AID 1159). Further: test concentration not given here. As to conditions: 45 min, higher = more signal, called active from +8 up or from −8 down.
For experiment [19], the target named is NADPH oxidase 4 (Homo sapiens) (UniProt Q9NPH5). As to the kind of experiment: NOX4-dependent H2O2 signal modulators, primary screen, NOX inhibitor project, cell-based, HEK293-NOX4, tetracycline-induced, Amplex Red fluorescence (AID 1160). As to conditions: 45 min, higher = more signal, called active from +8 up or from −8 down.
For experiment [20], the target named is NADPH oxidase 5 (Homo sapiens) (UniProt Q96PH1). As to the kind of experiment: NOX5-dependent H2O2 signal modulators, primary screen, NOX inhibitor project, cell-based, HEK293-NOX5, Amplex Red fluorescence (AID 1161). As to conditions: HEK293-NOX5, ionomycin, 45 min, higher = more signal.
NADPH oxidase 5 (Homo sapiens), sequence (Q96PH1 whole entry, looked up): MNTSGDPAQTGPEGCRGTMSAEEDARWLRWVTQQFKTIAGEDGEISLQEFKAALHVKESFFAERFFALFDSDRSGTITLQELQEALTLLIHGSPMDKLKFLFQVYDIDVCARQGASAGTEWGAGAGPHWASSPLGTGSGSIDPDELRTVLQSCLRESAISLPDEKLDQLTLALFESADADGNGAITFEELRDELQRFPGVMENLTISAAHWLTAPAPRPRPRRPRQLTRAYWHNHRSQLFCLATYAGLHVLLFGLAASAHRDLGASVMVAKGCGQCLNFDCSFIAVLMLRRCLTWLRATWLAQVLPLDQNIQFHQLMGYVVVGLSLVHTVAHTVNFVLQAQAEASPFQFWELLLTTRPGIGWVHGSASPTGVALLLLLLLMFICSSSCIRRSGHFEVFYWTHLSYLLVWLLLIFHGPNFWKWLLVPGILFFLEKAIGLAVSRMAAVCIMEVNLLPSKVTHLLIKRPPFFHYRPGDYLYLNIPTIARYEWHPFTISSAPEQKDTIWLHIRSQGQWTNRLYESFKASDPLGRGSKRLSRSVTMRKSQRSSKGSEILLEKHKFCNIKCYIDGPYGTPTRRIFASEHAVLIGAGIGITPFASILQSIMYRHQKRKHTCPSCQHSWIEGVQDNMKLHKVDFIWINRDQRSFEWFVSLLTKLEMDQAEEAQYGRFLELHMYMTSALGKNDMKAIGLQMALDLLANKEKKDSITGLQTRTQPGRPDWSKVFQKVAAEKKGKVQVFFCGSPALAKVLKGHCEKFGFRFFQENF

NADPH oxidase 4 (Homo sapiens), sequence (Q9NPH5 whole entry, looked up): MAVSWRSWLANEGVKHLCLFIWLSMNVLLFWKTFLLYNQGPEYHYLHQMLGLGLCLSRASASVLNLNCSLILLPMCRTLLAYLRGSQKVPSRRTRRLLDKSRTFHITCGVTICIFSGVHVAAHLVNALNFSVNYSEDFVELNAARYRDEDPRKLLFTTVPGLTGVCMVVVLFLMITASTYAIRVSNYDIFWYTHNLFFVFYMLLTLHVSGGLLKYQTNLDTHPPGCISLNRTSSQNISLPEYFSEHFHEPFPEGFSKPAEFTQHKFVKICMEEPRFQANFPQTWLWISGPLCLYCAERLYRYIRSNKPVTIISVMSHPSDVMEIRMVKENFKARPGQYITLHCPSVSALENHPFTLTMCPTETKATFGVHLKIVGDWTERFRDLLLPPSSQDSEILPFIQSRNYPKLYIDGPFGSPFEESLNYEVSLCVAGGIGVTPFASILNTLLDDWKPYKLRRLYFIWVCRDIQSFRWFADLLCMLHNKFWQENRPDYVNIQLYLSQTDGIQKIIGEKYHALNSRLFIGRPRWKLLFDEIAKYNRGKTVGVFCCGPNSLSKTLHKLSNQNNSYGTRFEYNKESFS
Streptavidin (Streptomyces avidinii), sequence (P22629 whole entry, looked up): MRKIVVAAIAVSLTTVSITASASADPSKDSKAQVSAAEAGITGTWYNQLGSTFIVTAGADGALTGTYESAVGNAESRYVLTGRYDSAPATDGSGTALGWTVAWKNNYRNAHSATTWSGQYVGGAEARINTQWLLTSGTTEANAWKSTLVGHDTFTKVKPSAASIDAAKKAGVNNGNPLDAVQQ
Torsin-1A (Homo sapiens), sequence (O14656 whole entry, looked up): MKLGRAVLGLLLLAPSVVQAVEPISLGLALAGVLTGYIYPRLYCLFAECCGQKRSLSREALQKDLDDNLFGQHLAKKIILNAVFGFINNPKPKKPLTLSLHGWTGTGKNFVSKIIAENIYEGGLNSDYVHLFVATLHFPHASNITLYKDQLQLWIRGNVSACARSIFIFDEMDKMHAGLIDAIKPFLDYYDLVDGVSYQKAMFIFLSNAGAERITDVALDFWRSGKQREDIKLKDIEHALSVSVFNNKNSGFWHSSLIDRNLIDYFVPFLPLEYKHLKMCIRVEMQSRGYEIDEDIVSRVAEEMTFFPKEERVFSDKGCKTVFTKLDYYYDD
NADPH oxidase 2 (Homo sapiens), sequence (P04839 whole entry, looked up): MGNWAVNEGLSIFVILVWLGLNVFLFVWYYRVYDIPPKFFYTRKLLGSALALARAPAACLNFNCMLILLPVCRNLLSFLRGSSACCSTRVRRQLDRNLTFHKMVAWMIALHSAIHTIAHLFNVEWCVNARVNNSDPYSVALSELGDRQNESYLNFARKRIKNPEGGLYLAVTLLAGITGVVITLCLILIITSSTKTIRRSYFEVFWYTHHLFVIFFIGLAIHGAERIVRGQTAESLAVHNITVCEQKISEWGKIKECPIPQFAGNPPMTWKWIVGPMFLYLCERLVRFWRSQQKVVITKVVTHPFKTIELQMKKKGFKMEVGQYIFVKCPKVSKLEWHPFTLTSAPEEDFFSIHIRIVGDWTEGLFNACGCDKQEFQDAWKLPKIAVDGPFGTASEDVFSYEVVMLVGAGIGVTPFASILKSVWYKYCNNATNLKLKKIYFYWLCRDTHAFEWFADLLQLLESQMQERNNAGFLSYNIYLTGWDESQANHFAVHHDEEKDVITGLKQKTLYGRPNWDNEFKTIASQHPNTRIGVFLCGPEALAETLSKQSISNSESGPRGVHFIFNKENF

For the compound `COc1ccc(OC[C@@H](CO)OC)cc1`, the composite z-score in [1] was 0.131; in experiment [6], 0.495; in experiment [7], -0.0962; in experiment [8], 0.373; in [9], 0.304; in experiment [10], 0.577. In [12], this compound had a composite z-score of -0.145. The z-score in experiment [2] is 0.314 (inactive); in [3], 0.86 (inactive); in experiment [4] it was 0.562 (inactive); in [5], 0.17 (inactive); in experiment [11], 0.261 (inactive); in experiment [13], -0.578 (inactive). In addition, the z-score in [14] is -0.348 (inactive); in [15] it was -0.566 (inactive); in [16] it was -0.389 (inactive); in [17], -0.51; in [18], 0.712 (inactive); in experiment [19], 0.422 (inactive). Also, the z-score in experiment [20] was found to be 0.133.
Take `CC(C)=NOC[C@@H](O)[C@H]1O[C@@H]2OC(C)(C)O[C@@H]2[C@H]1O`: the composite z-score is -0.297 in experiment [1]; 1.23 in experiment [6]; 0.333 in experiment [7]; 1.34 in [8]; 0.0837 in experiment [9]; 0.785 in experiment [10]. This compound also returned a composite z-score in experiment [12] of -0.0501. In addition, the z-score was 0.605 (inactive) in experiment [2]; 0.503 (inactive) in experiment [3]; -0.473 (inactive) in [4]; -0.476 (inactive) in experiment [5]; 0.269 (inactive) in [11]; 0.0289 (inactive) in experiment [13]. For the same compound, the z-score is 0.0612 (inactive) in experiment [14]; -0.0091 (inactive) in experiment [15]; 0.269 (inactive) in experiment [16]; 0.0226 in experiment [17]; -0.162 (inactive) in experiment [18]; -0.514 (inactive) in [19]. Besides, the z-score in experiment [20] is 0.0874.
Take `COc1ccc2c(c1)O[C@@H](c1cccc(C(F)(F)F)c1)[C@H](O)C2=O`: the composite z-score in experiment [1] was 0.104; in experiment [6], 0.562; in [7], -0.0645; in experiment [8], -0.0248; in [9], 0.215; in [10], 0.37. Further, the composite z-score in [12] is 0.0328. Further, the z-score in experiment [2] is -2.98 (inactive); in experiment [3], -0.837 (inactive); in experiment [4] it was 2.27 (inactive); in [5], -0.892 (inactive); in experiment [11] it was 0.706 (inactive); in experiment [13] it was 2.08 (inactive). The z-score is 0.18 (inactive) in experiment [14]; 1.19 (inactive) in experiment [15]; 0.347 (inactive) in experiment [16]; 1.15 in experiment [17]; 0.00989 (inactive) in [18]; 0.123 (inactive) in experiment [19]. For the same compound, in [20], the z-score was -0.44.
For `CCN1C(=O)[C@H]2[C@H]3[C@H](O)[C@H](O)CC(=NOC[C@@H](O)[C@H]4O[C@@H]5OC(C)(C)O[C@@H]5[C@H]4O)[C@@H]3CC[C@H]2C1=O`, the composite z-score in experiment [1] is -0.0165; in experiment [6] it was 0.245; in experiment [7] it was -0.246; in [8], 0.382; in experiment [9], 0.205; in experiment [10] it was 0.374. Besides, the composite z-score in experiment [12] is 0.0445. Moreover, the z-score in [2] was 0.297 (inactive); in [3], 0.685 (inactive); in experiment [4], -0.975 (inactive); in experiment [5] it was -0.799 (inactive); in experiment [11], -0.352 (inactive); in experiment [13] it was 0.158 (inactive). Further, the z-score in experiment [14] is 0.196 (inactive); in [15] it was 0.151 (inactive); in experiment [16] it was 0.318 (inactive); in [17], -0.102; in [18] it was -0.842 (inactive); in [19] it was 0.162 (inactive). Moreover, the z-score in [20] was found to be 0.953.
